Results taken from the supplement of paper PMC9897528.

test system: Scedosporium aurantiacum CBS 136046; test: growth inhibition relative to DMSO control (OD600); higher = more antifungal activity, active = 80 or more; extreme values may be limits of the assay; conditions: 5 µM; 72 h; 37 °C
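Further: conidia screened in RPMI 1640 medium under 5% CO2, growth read by spectrophotometer, medium with 0.5% DMSO serving as the untreated reference.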

Growth inhibition, inactive:
N[C@H](CCC(=O)N[C@@H](Cc1c[nH]c2ccccc12)C(=O)O)C(=O)O 1.28%
O=C(NCc1ccccc1Cl)c1cnc2ccccc2n1 10.6%
Cc1cc(NS(=O)(=O)c2ccc(-c3ccc(F)cc3F)cc2)no1 11.5%
Cc1nc(Nc2ccc(F)cc2)nc(N2CCc3ccccc3C2C)c1C (stereo not given) 25.2%
O=C(Nc1ccc(N2CCN(C(=O)c3ccccc3)CC2)cc1)c1ccc2c(c1)OCO2 16.5%
COc1ccc(NS(=O)(=O)c2ccc(Cl)s2)cn1 11.2%
CC[N+]1(C/C2=C/CCCCCC2)CCC(NC(=O)C2c3cc(Cl)ccc3Oc3ccc(Cl)cc32)CC1 (stereo not given) 9.71%
O=C1NC(=S)N/C1=C\c1cc(Br)cc(Br)c1O 12.6%
Cc1cccc(C)c1C(=O)Nc1nc(-c2ccccn2)cc2ccccc12 26.2%
CS(=O)(=O)c1ccc(Oc2ccc(Cl)cc2)cc1 15.2%
